The entries come from a sample that favours hits as a whole.
TTR transcr act – increases transthyretin transcription; SH-SY5Y TTR promoter Gaussia luciferase, luminescence; 100% = recombinant luciferase protein wells; activation, % at 16.7 µM; hit rate 1.3% among 92,000;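 active means activation above the mean of all tested compounds plus 3 SD, cut at about 9.5% in these data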;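 further: cells exposed to compounds for one day before reading; 0% = median of all test compound wells on the plate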
HuH7 TTR inh – HuH7 TTR transcription inhibition, counter-screen; shares compounds with TTR transcr act; HuH7 TTR promoter-Gaussia luciferase reporter, luminescence; inhibition, % at 16.7 µM; hit rate 4% among 1,100; AID 1117279;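 active means average inhibition above the solvent-only control wells' mean plus 3 SD, cut at about 15% in these data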;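 further: 0% = cells with DMSO only and 100% = cells with inhibitor control FD; inhibitors lower well luminescence so higher value means more inhibition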
TTR up confirm – human TTR transcription activation, confirmation; shares compounds with TTR transcr act; SHSY5Y TTR promoter Gaussia luciferase, luminescence; 100% = purified Lucia enzyme wells, no cells; activation, % at 16.7 µM; 1,100 tested, under 10 active;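 active means mean activation above a set limit taken from the earlier primary screen, cut at about 11% in these data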;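 further: 0% = DMSO-treated cells and 100% = recombinant Lucia luciferase without cells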
The depositor's hits bear a star.

SMILES	TTR transcr act	others
CNC(=O)C[C@H]1CC[C@@H]2NC[C@H](O)COC[C@H]2O1	1.0
Cc1ccccc1-c1ccc2c(c1)C1c3c(-c4ccccc4)nnn3-c3ccccc3C(=O)N1CC2 (centres undefined)	-1.1
Cc1cccn2c(NCC3CCCO3)c(C(C)C)nc12 (centres undefined)	27.0*	HuH7 TTR inh=9.2;TTR up confirm=-0.7
O=C1NCN(c2ccccc2)C12CCN(C(c1cccc3ccccc13)c1nnnn1-c1ccc3c(c1)OCCO3)CC2 (centres undefined)	1.1
CSCCC(c1nnnn1-c1ccc2c(c1)OCCO2)N1CCC(n2c(=O)[nH]c3ccccc32)CC1 (centres undefined)	-2.6
O=c1[nH]c2ccccc2n1C1CCN(C(CCc2ccccc2)c2nnnn2C2CCCC2)CC1 (centres undefined)	-4.3
CC1=C(O)C(=O)C=C2C1=CC=C1C2(C)CCC2(C)C3CC(C)(C(=O)O)CCC3(C)CCC12C (centres undefined)	-6.9
C[C@H]1[C@@H](c2ccccc2)O[C@@H](c2ccccc2Br)N1C	10.7*	HuH7 TTR inh=-7.9;TTR up confirm=0.0
C[C@H](NC(=O)OCc1ccccc1)[P+](=O)O	0.3
CC(C)(C)Cc1nnc(NC(=O)COc2ccc(Cl)cc2Cl)o1	2.0
CCOC(=O)CNC(=O)N1Cc2cc(N3CCOCC3)ccc2-n2nncc2C1	-0.8
